Test [1] in a line: E. coli DRC41 culture turbidity changes, primary screen, E. coli filamentation inducer project, strain DRC41, OD650, 48 h (AID 1152).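 Also: E. coli MC1000 strain DRC41 lacking acrAB efflux pump and sulA.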 The note with it: E. coli DRC41 (acrAB sulA), higher = more signal, called active from +8 up or from −8 down.
A short description of test [2]: small-molecule binders of probe aLefty1, primary screen, biochemical, small-molecule microarray, 635/667 nm fluorescence (AID 1153).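 Also: score merges spot fluorescence with signal-to-noise ratio from the scanned slide images.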 To be noted: higher = more signal.
A short description of test [3]: PSAC antagonists in infected red cells, primary screen, cell-based, P. falciparum Indochina, OD700, 1 h (AID 1154). To be noted: P. falciparum Indochina infected RBC osmotic lysis, higher = more signal, called active from +8 up or from −8 down.
The nature of test [4]: PSAC antagonists in infected red cells, primary screen, cell-based, P. falciparum Indochina, OD700, 2 h (AID 1155).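 Also: lysis reports solute entry through the parasite surface anion channel PSAC; channel blockers reduce lysis of infected cells.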 To be noted: P. falciparum Indochina infected erythrocytes, osmotic lysis OD700; higher = more signal, called active from +8 up or from −8 down.
Test [5] can be described thus: osmotic lysis modulators in infected erythrocytes, primary screen, PSAC antagonist project, cell-based, P. falciparum Indochina, OD700, 3 h (AID 1156). The note with it: higher = more signal, called active from +8 up or from −8 down.
A short description of test [6]: PSAC antagonists in infected red cells, primary screen, cell-based, P. falciparum Indochina, OD700, 18 h (AID 1157). To be noted: P. falciparum Indochina infected erythrocytes, osmotic lysis OD700, 18 h; higher = more signal, called active from +8 up or from −8 down.
Test [7] is described as follows: modulators of S6 phosphorylation in cells, primary screen, cell-based, A549, cytoblot, luminescence, serum-stimulated (AID 1158).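 Also: serum-stimulated A549 lung adenocarcinoma cells; signal is phosphorylated S6 detected by cytoblot immunostaining with HRP secondary.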 To be noted: A549 phospho-S6 cytoblot, 5 h, higher = more signal.
In test [8] the target is NADPH oxidase 2 (Homo sapiens) (UniProt P04839). As to the kind of experiment: NOX2-dependent H2O2 signal modulators, primary screen, NOX inhibitor project, cell-based, HEK293-NOX2, PMA-stimulated, Amplex Red fluorescence (AID 1159). Also: test concentration not given here. The note with it: 45 min, higher = more signal, called active from +8 up or from −8 down.
Sequence of NADPH oxidase 2 (Homo sapiens) (P04839 whole entry, looked up): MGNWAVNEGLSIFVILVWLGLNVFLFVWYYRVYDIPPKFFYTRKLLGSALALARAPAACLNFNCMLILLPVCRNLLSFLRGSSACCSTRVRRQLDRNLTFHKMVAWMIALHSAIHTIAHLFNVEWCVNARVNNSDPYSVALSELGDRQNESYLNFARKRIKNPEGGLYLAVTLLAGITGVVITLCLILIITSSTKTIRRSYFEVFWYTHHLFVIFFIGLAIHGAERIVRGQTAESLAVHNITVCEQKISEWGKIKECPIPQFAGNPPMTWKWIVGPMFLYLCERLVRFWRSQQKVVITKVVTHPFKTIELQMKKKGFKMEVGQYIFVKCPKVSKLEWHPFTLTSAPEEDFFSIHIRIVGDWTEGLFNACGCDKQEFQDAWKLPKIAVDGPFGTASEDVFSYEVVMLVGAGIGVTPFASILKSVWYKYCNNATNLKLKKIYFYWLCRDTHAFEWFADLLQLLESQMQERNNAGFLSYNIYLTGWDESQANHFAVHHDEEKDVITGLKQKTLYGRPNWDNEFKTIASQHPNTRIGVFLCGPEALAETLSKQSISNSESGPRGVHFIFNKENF
Test [9] has as its target NADPH oxidase 4 (Homo sapiens) (UniProt Q9NPH5). As to the kind of experiment: NOX4-dependent H2O2 signal modulators, primary screen, NOX inhibitor project, cell-based, HEK293-NOX4, tetracycline-induced, Amplex Red fluorescence (AID 1160). To be noted: 45 min, higher = more signal, called active from +8 up or from −8 down.
For test [10], the target named is NADPH oxidase 5 (Homo sapiens) (UniProt Q96PH1). Nature of the test: NOX5-dependent H2O2 signal modulators, primary screen, NOX inhibitor project, cell-based, HEK293-NOX5, Amplex Red fluorescence (AID 1161). To be noted: HEK293-NOX5, ionomycin, 45 min, higher = more signal.
Sequence of NADPH oxidase 5 (Homo sapiens) (Q96PH1 whole entry, looked up): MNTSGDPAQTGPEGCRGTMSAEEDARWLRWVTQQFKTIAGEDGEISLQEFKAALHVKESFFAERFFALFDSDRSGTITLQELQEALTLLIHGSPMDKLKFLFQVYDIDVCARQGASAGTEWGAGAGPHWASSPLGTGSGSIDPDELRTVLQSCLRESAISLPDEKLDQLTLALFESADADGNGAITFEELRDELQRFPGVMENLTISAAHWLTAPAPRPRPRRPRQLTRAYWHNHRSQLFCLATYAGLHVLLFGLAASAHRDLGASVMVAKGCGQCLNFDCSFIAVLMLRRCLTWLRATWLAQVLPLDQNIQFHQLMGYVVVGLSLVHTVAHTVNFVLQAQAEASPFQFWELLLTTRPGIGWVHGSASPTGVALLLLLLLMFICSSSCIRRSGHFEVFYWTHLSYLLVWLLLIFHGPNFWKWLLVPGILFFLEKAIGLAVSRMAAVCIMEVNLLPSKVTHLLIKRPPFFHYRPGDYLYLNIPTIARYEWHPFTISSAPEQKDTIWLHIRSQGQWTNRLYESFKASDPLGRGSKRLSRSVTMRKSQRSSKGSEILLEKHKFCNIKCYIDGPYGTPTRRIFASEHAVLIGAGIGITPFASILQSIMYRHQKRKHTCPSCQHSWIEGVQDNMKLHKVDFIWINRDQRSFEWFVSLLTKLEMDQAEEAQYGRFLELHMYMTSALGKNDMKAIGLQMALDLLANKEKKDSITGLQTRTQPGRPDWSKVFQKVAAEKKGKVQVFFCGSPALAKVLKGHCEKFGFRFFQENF
Test [11] in a line: A549 cell viability effects, profiling panel, calcein-AM fluorescence, 48 h, basal (AID 1162). Also: test concentration not given here. The note with it: higher = more signal.
The nature of test [12]: adipocyte viability effects, profiling panel, cell-based, 3T3-L1 adipocytes, calcein-AM fluorescence, 48 h, basal (AID 1163). Also: test concentration not given here. The note with it: 3T3-L1 adipocytes viability, higher = more signal.
Test [13] in a line: HepG2 cell viability effects, profiling panel, calcein-AM fluorescence, 48 h, basal (AID 1164). Also: test concentration not given here. The note with it: higher = more signal.
Test [14] is described as follows: MM1S cell viability effects, profiling panel, calcein-AM fluorescence, 48 h, basal (AID 1165).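 Also: viability of MM1S multiple myeloma cells under basal unstimulated conditions; test concentration not given here.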 To be noted: higher = more signal.
Test [15] is described as follows: basal RPMI8226 viability, no added stimulus, profiling panel, cell-based, calcein-AM fluorescence, 48 h, PK04 Diversity Set (AID 1166).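 Also: cells grown under basal conditions without added stimulus; test concentration not given here.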 The note with it: RPMI8226 myeloma viability, higher = more signal.
Test [16] in a line: basal HepG2 mitochondrial membrane potential changes, profiling panel, cell-based, JC-1 fluorescence, 24 h, 100 nL compound (AID 1167). Also: test concentration not given here. The note with it: higher = more signal.
Test [17] is described as follows: basal 3T3-L1 adipocyte mitochondrial potential changes, profiling panel, cell-based, JC-1 fluorescence, 3T3-L1 adipocytes, 24 h, 100 nL compound (AID 1168). Also: test concentration not given here. To be noted: JC-1 mitochondrial fluorescence, higher = more signal, called active from +8 up or from −8 down.
Test [18] in a line: basal RPMI8226 mitochondrial membrane potential changes, profiling panel, cell-based, JC-1 fluorescence, 24 h, 100 nL compound (AID 1169). Also: test concentration not given here. The note with it: RPMI8226 myeloma, JC-1 mitochondrial potential fluorescence, higher = more signal.
Test [19] is described as follows: basal MM1S mitochondrial membrane potential changes, profiling panel, cell-based, JC-1 fluorescence, 24 h, 100 nL compound (AID 1170). Also: test concentration not given here. To be noted: higher = more signal.
A short description of test [20]: A549 lung cancer cell viability effects, profiling panel, resazurin fluorescence, 24 h, PK04 Diversity Set (AID 1171). Also: test concentration not given here. To be noted: higher = more signal, called active from +8 up or from −8 down. On the technique in general: The colour change of resazurin is a common sign of viable cells or microbes.

In PubChem BioAssay one finds z-score and composite z-score data, which are given here for nine compounds.

SMILES strings stand for the structures. Calls of active or inactive are those of the source.

Sequence of NADPH oxidase 4 (Homo sapiens) (Q9NPH5 whole entry, looked up): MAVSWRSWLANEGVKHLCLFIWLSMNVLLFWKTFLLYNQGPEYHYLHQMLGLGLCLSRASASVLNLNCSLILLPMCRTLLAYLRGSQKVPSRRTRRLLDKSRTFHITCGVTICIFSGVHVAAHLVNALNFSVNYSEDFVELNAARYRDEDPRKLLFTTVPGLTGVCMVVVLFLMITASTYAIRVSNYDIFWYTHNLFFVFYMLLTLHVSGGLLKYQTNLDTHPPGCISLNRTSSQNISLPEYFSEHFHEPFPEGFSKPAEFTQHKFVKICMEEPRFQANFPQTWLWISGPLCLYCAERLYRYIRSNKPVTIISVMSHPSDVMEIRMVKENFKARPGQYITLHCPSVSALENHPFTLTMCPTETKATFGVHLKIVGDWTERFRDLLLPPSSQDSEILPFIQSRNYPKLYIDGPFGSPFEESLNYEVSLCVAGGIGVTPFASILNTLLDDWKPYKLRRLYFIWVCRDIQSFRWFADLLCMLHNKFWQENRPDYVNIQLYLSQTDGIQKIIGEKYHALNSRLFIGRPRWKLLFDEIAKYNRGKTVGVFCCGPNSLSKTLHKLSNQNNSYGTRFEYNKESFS

Turning to `[N-]=[N+]=NCc1ccccc1C[C@]1(C(=O)NCCN2CCOCC2)N=C(c2ccc(OCCCO)cc2)O[C@H]1c1ccccc1CN=[N+]=[N-]`, the z-score in test [1] was 1.26 (inactive); in test [3], 20.7 (active); in [4], 3.07 (inactive); in [5], 0.58 (inactive); in test [6], 0.669 (inactive); in test [7] it was 2.75. Moreover, the z-score is -4.56 (inactive) in test [8]; -2.27 (inactive) in test [9]; -1.27 in test [10]; 0.0783 in test [11]; 1.99 in test [12]; 0.356 in test [13]. For the same compound, the z-score in [14] is -2.14; in [15] it was -3.34; in test [16] it was 1.27; in test [17], -0.492 (inactive); in [18] it was -0.784; in test [19], -1.65. Further, the z-score in [20] was -0.403 (inactive). In [2], this compound yielded a composite z-score of 0.453.
For `CCN(CC)c1ccc(N2CC=CC34O[C@@H]5C=CCOC(=O)[C@@H]5[C@H]3C(=O)N(CCCCCO)[C@@H]4C2=O)cc1` (stereo not given in full), the z-score in test [1] is 0.825 (inactive); in test [3], 1.29 (inactive); in test [4], 0.172 (inactive); in [5], 1.36 (inactive); in test [6], 0.113 (inactive); in test [7], -0.491. The z-score in test [8] is 0.766 (inactive); in [9], 0.449 (inactive); in test [10], 1.67; in test [11], -0.46; in test [12], 1.1; in test [13], -0.0753. The z-score in [14] is -0.0913; in test [15], 0.199; in test [16], 0.497; in [17], 0.876 (inactive); in test [18], 0.0564; in [19], 1.65. Besides, the z-score in test [20] is -0.0833 (inactive). Further, in test [2], the composite z-score is 0.271.
On to `CN1C(=O)C2C=CC(C(O)C(c3ccccc3)c3ccccc3)N(Nc3ccccc3)C2C1=O` (stereo not given), for which the z-score in test [1] is -2.34 (inactive); in [3] it was 1.63 (inactive); in [4], 2.15 (inactive); in test [5] it was 0.742 (inactive); in [6] it was 1.12 (inactive); in test [7] it was -0.946. Further, the z-score in test [8] is -1.39 (inactive); in test [9], -4.91 (inactive); in test [10], -2.44; in test [11], 0.322; in [12] it was -0.648; in test [13], -0.0678. The z-score in test [14] is -1.34; in test [15], -1.07; in test [16] it was -1.66; in test [17] it was -0.981 (inactive); in [18] it was 0.212; in test [19], -0.179. The z-score in test [20] was 0.46 (inactive). In addition, the composite z-score in [2] was found to be 0.516.
For the compound `COC(=O)[C@@]1(Cc2ccccc2)[C@H]2c3cc(C(=O)N(C)C)n(Cc4cc(F)c(F)c(F)c4)c3C[C@H]2CN1C(=O)c1ccccc1`, the z-score in test [1] was -1.61 (inactive); in test [3], 8.57 (active); in test [4], 1.65 (inactive); in [5], 0.893 (inactive); in [6], 1.4 (inactive); in test [7], -0.0786. Also, the z-score in [8] is -0.0214 (inactive); in test [9], 1.57 (inactive); in test [10], 2.13; in [11], -0.749; in test [12] it was 0.135; in test [13], 0.545. Besides, the z-score in test [14] is -2.11; in [15] it was -4.67; in test [16], 0.891; in test [17] it was -1.35 (inactive); in test [18] it was -0.368; in test [19], -0.951. Also, in test [20], the z-score was -0.0085 (inactive). This compound also had a composite z-score in test [2] of 0.611.
For the compound `CN(C)CCCC[C@@H]1NC(=O)[C@@H]2C[C@H](C(=O)NCCCCCCN)[C@H](c3ccc(O)cc3)N2C1=O`, the z-score in test [1] is -0.337 (inactive); in [3], 1.98 (inactive); in test [4], 0.288 (inactive); in [5] it was 1.28 (inactive); in test [6], 0.229 (inactive); in test [7], -0.648. The z-score in test [8] was 1.46 (inactive); in test [9], -0.964 (inactive); in test [10] it was 1.01; in test [11], -0.215; in test [12] it was 0.958; in [13], -0.544. Further, the z-score was 0.405 in test [14]; 0.483 in [15]; -1.36 in [16]; -0.0708 (inactive) in [17]; 0.576 in test [18]; 0.213 in [19]. Besides, the z-score in test [20] was 0.291 (inactive). Further, in test [2], the composite z-score was found to be 1.37.
As to `CCCNC(=O)[C@@]1(c2ccc([N+](=O)[O-])cc2)CC(=O)N(CC23CC4CC(CC(C4)C2)C3)[C@@H]1c1ccc(CO)cc1I`, the z-score in test [1] is 0.0121 (inactive); in test [3], 26 (active); in test [4], 13.3 (active); in test [5], 1.82 (inactive); in test [6], 1.87 (inactive); in test [7] it was -0.151. The z-score in [8] is 1.15 (inactive); in test [9], -0.037 (inactive); in test [10], 2.21; in [11], -1.29; in test [12], -0.738; in test [13], -4.9. The z-score in test [14] was -3.81; in test [15], -4.32; in test [16] it was 0.243; in test [17], -0.0911 (inactive); in [18], -0.872; in test [19], -2.18. Besides, the z-score in [20] was -3.39 (inactive). Besides, the composite z-score in [2] amounted to 0.181.
As to `Cc1ccccc1/C=C/C=O`, the z-score in test [1] is 0.871 (inactive); in test [3] it was 0.51 (inactive); in test [4], 0.146 (inactive); in test [5], -0.0758 (inactive); in [6], 0.231 (inactive); in test [7] it was -0.265. The z-score is -0.59 (inactive) in test [8]; -0.0992 (inactive) in test [9]; 0.45 in test [10]; 1.59 in test [11]; -0.345 in test [12]; 0.93 in [13]. The z-score in [14] was -0.499; in test [15] it was 0.0415; in test [16], 1.65; in test [17] it was 1.39 (inactive); in [18], 0.426; in [19], -0.962. In addition, the z-score in test [20] is -0.122 (inactive). The compound also registered a composite z-score in test [2] of -0.147.
`COC(=O)[C@@]1(Cc2ccc(OC)cc2)[C@H]2c3cc(C(=O)N(C)C)n(Cc4ccc(OC)c(OC)c4)c3C[C@H]2CN1C(=O)c1ccccc1`: the z-score in [1] is -1.86 (inactive); in [3], 2.55 (inactive); in [4] it was 0.807 (inactive); in test [5], 0.804 (inactive); in test [6], 1.23 (inactive); in test [7], -0.574. Further, the z-score in test [8] was 0.178 (inactive); in test [9] it was 1.13 (inactive); in [10], 2.18; in [11], -1.72; in test [12] it was -0.204; in test [13] it was -1.18. Besides, the z-score was -1.32 in test [14]; -2.07 in [15]; 0.297 in test [16]; -1.29 (inactive) in test [17]; -0.605 in [18]; -1.11 in test [19]. Further, the z-score in test [20] was -1.35 (inactive). The composite z-score in test [2] was determined as 1.14.
As to `NC(=O)[C@@]1(CCS(=O)(=O)c2ccccc2)N=C(c2ccc(OCCCO)cc2)O[C@H]1c1ccccc1`, the z-score is 1.24 (inactive) in [1]; 19.7 (active) in test [3]; 2.48 (inactive) in [4]; 1.4 (inactive) in [5]; -0.898 (inactive) in [6]; 2.09 in [7]. Further, the z-score in [8] is -3.88 (inactive); in test [9], -1.85 (inactive); in test [10], -1.61; in test [11], -0.291; in test [12] it was 0.957; in test [13], -1.94. In addition, the z-score was 0.614 in test [14]; -1.13 in test [15]; -0.209 in [16]; -0.219 (inactive) in [17]; 0.634 in test [18]; -0.659 in test [19]. For the same compound, the z-score in test [20] was 0.798 (inactive). Moreover, in test [2], the composite z-score stood at 0.254.
